Common to all, as to experiment: NCI-60 one-dose screen, 48 h (100 = growth as untreated, 0 = no growth, -100 = all killed)
The subject of test [1] is MCF7 breast.
For test [2], the system named is OVCAR-8 ovarian. The settings on record: 10 µM.
In test [3] the test system is OVCAR-4 ovarian.
The subject of test [4] is SK-OV-3 ovarian.
The subject of test [5] is IGROV1 ovarian.
Test [6] deals with OVCAR-3 ovarian.
The subject of test [7] is HS 578T breast.
Test [8] has as its system NCI/ADR-RES ovarian.
Test [9] has as its system T-47D breast.
The subject of test [10] is BT-549 breast.
The subject of test [11] is MDA-MB-435 melanoma.
Test [12] deals with SW-620 colon.
The subject of test [13] is HCT-116 colon.
Test [14] concerns HCC-2998 colon.
In test [15] the test system is KM12 colon.

Where “and” joins values, the source holds several entries; their conditions need not be identical. Equal values may be shown once. The panel holds about 83,000 compounds, 20% with a hit somewhere; the sample as a whole holds those more often.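 Cells were grown in 96-well plates and exposed to the test compound at a single concentration for 48 hours; results are reported as percent growth, with values below 10 considered active.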 A number with no mark means an inactive call. Calls of active or inactive are those of the source. Starred links: 1 amine or outer side, 2 acyl side, 3 side chain; linkers in the order of their positions; H or OH if unused. Positions of bridges follow the written chain, without caps; N, C: chain ends. Non-standard residues stand in square brackets, D forms with d. Residues, ends and D or L forms follow the SMILES beside them. Chains are numbered I, II in the order given. Actinocin(9to1) = Cc1c2oc3c(C)ccc(C(=O)[*:1])c3nc-2c(C(=O)[*:2])c(N)c1=O; aThr = C[C@H](O)[C@H](N)C(=O)O; NMeV = CN[C@H](C(=O)O)C(C)C; Sar = CNCC(=O)O

As to `Cc1ccc2nc(N/N=C/c3ccc(C)s3)cc(C)c2c1`, in test [1] (100 µM), the growth is -94% (active) and -100% (active).

As for `S=c1[nH]nc(Cc2ccccc2)c(=S)[nH]1`, the growth in test [2] was 104%; in [3] (10 µM), 98%; in test [4] (10 µM) it was 99.6%; in test [5] (10 µM) it was 102%; in [6] (10 µM) it was 95.4%; in [7] (10 µM), 101%. Also, the growth in [8] (10 µM) was 100%; in test [9] (10 µM), 90.4%; in test [10] (10 µM), 109%; in test [11] (10 µM), 106%; in test [12] (10 µM) it was 109%; in test [1] (10 µM), 96.5%. The growth was 100% in test [13] (10 µM), 103% in test [14] (10 µM) and 93.2% in test [15] (10 µM).

In the case of `N#C/C(=C1C=C/C(=N\O)C(Cl)=C\1)c1ccccc1`, the growth is 43.2% in [2]; 57% in test [3] (10 µM); 37.5% in [4] (10 µM); 53% in test [5] (10 µM); 39.6% in test [6] (10 µM); 56.2% in test [7] (10 µM). Also, the growth in test [8] (10 µM) is 34%; in [9] (10 µM), 43.3%; in test [10] (10 µM), 110%; in test [11] (10 µM) it was -43% (active); in test [12] (10 µM), 17.8%; in [1] (10 µM), 14.8%. Further, the growth is 5.69% (active) in test [13] (10 µM), 89.7% in test [14] (10 µM) and 13.5% in test [15] (10 µM).

As to `Nc1ccc2cc(Br)c3ccccc3c2c1`, the growth in test [2] is 84.8%; in test [3] (10 µM) it was 56.7%; in test [4] (10 µM), 81.1%; in [5] (10 µM), 82.2%; in [6] (10 µM), 74.6%; in [8] (10 µM), 67.2%. For the same compound, the growth was 28.8% in [9] (10 µM); 68.9% in test [10] (10 µM); 66% in test [11] (10 µM); 35.1% in [1] (10 µM); 71.1% in [13] (10 µM); 47.7% in test [14] (10 µM). Also, the growth in test [15] (10 µM) was 32.6%.

For the compound `Cc1cnc(/C=N\NC(N)=S)c2cccc(N)c12`, the growth in [2] was 17.7%; in [3] (10 µM), 31.9%; in test [4] (10 µM), 22.9%; in [6] (10 µM), 0.342% (active); in [7] (10 µM), 69.1%; in test [8] (10 µM), 10.9%. Further, the growth in test [9] (10 µM) is 9.76% (active); in test [11] (10 µM), 27.8%; in [12] (10 µM), 35%; in test [1] (10 µM), 9.29% (active); in test [13] (10 µM), 17.4%; in test [14] (10 µM), -39.3% (active). For the same compound, in test [15] (10 µM), the growth is 27.9%.

In the case of `CN(C)CCC(=O)c1c[nH]c2ccccc12`, the growth in test [2] was 112%; in test [3] (10 µM), 111%; in [4] (10 µM), 96.6%; in [5] (10 µM), 106%; in [6] (10 µM), 110%; in test [7] (10 µM), 106%. Also, the growth in test [8] (10 µM) is 110%; in test [9] (10 µM), 84.1%; in test [10] (10 µM), 121%; in test [11] (10 µM) it was 107%; in [12] (10 µM), 111%; in test [1] (10 µM), 93.2%. Also, the growth in test [13] (10 µM) is 103%; in test [14] (10 µM) it was 115%; in test [15] (10 µM) it was 102%.

In the case of `Cc1c2oc3c(C)ccc(C(=O)N[C@@H]4C(=O)N[C@H](C(C)C)C(=O)N5CCC[C@H]5C(=O)N(C)CC(=O)N(C)[C@@H](C(C)C)C(=O)O[C@H]4C)c3nc-2c(C(=O)N[C@@H]2C(=O)N[C@H](C(C)C)C(=O)N3CCC[C@H]3C(=O)N(C)CC(=O)N(C)[C@@H](C(C)C)C(=O)O[C@H]2C)c(N)c1=O` (I: [aThr][dV]P[Sar][NMeV] / II: [aThr][dV]P[Sar][NMeV]; ester I:1-I:C, II:1-II:C; linker I:N-II:N via Actinocin(9to1)), the growth in test [3] (0.0025 µM) is 50.3%; in [3] (10 µM) it was -8.21% (active); in [4] (0.0025 µM), 92.8%; in [4] (10 µM), 14.8%; in test [5] (0.0025 µM) it was 35.5%; in test [5] (10 µM), -27.7% (active). Besides, the growth is 70% in test [6] (0.0025 µM); 5.84% (active) in test [6] (10 µM); -10.9% (active) in [7] (0.0025 µM); 96.7% in [8] (0.0025 µM); -39.5% (active) in test [8] (10 µM); 53.6% in test [9] (0.0025 µM). The growth in [9] (10 µM) was -13.8% (active); in test [10] (0.0025 µM), 27.5%; in test [10] (10 µM), -45.4% (active); in [11] (0.0025 µM), 41.6%; in [11] (10 µM) it was -93.8% (active); in test [12] (0.0025 µM), 32.8%. The growth was -27.9% (active) in test [12] (10 µM); 12.2% in test [1] (0.0025 µM); -15.3% (active) in test [1] (10 µM); 16% in test [13] (0.0025 µM); -29.5% (active) in [13] (10 µM); 15.2% in [14] (0.0025 µM). Moreover, the results for the growth in [15] (0.0025 µM) and in [15] (10 µM) were 47.3% and 0.211% (active), respectively.

`CCCCCCCCCCCCCCCCCN`: the growth in [2] is 104%; in [3] (10 µM), 102%; in test [4] (10 µM), 96.8%; in test [5] (10 µM), 107%; in [6] (10 µM), 108%; in [7] (10 µM) it was 103%. Moreover, the growth in test [8] (10 µM) is 115%; in [9] (10 µM), 101%; in [10] (10 µM), 106%; in test [11] (10 µM), 99.5%; in test [12] (10 µM), 97.1%; in test [1] (10 µM), 100%. The growth is 102% in test [13] (10 µM), 126% in test [14] (10 µM) and 110% in test [15] (10 µM).

With `CN1CCN(c2ccc3nc(-c4ccc5nc(-c6ccc(O)cc6)[nH]c5c4)[nH]c3c2)CC1`, the growth in test [3] (10 µM) was 89.8%; in [4] (10 µM), 84.4%; in [5] (10 µM) it was 112%; in test [6] (10 µM), 66.4%; in [8] (10 µM) it was 130%; in test [9] (10 µM) it was 39.2%. Also, the growth in test [10] (10 µM) was 97.9%; in test [11] (10 µM), 52.5%; in [12] (10 µM), 87.1%; in [1] (10 µM), 34.5%; in [13] (10 µM), 48.3%; in test [15] (10 µM), 106%.

Values taken from PubChem BioAssay (NCI).
